# Data published in ChEMBL document CHEMBL4888484, “Replenishing the malaria drug discovery pipeline: Screening and hit evaluation of the MMV Hit Generation Library 1 (HGL1) against asexual blood stage Plasmodium falciparum ,using a nano luciferase reporter read-out” (2022).
# Among all 4,800 compounds or so, about 420 (8.8%) showed an effect of 50% or more. The sample holds strong results, similar compounds and a random draw of the others, so the mix is not that of the screen.
# Tested on: Plasmodium falciparum
# Test: Confirmatory screen in NF54 nanoGlo assay, in single point, at 2uM, 72h
# Assay type: functional, Erythrocyte
# Details: timepoint 72 hour
row,SMILES,% Inhibition [%]
1,CCN(C(=O)Cn1cc(-c2ccccc2)c2ncn(CC)c(=O)c21)c1ccccc1,75
2,O=C(NCCc1cc(F)cc(F)c1)C1CC2CCC1C2 (centres undefined),0
3,CCc1ccc(NC(=O)c2sc3nc(C)c(C(=O)Nc4ccc(C)cc4C)c(-c4ccccc4Cl)c3c2N)cc1,16
4,Cc1cc(C)n(-c2nnc(-c3ccccc3)c(-c3ccccc3)n2)n1,2
5,COC[C@@H](C)CNc1nc(C)cc(C)n1,-3
6,Cc1nc(COc2nc(C(C)(C)C)no2)cs1,-10
7,CCC(=O)Nc1nc2ccc(NS(=O)(=O)Cc3ccccc3)cc2s1,-5
8,CCN(CCN(C)C)C(=O)c1cccc(-c2ccc3nccc(N)c3c2)c1,70
9,Cc1cccn(Cc2nnnn2C2CC2)c1=O,3
10,Cc1cc(C)c(S(=O)(=O)N2CCC(C)(C(=O)NCc3ccc4c(c3)OCO4)CC2)cc1C,3
11,Cc1cccc(Oc2nc3ccccc3n3c(=O)n(CC(=O)NCc4ccc(Cl)cc4)nc23)c1C,-10
12,Cc1nn(C)c(NC(=O)c2ccc(C(C)(C)C)cc2)c1C1=CCCCC1,15
13,COc1ccc(-c2nnc(COc3ccc(-c4ccccc4)cc3)s2)cc1,-7
14,COCCCN(Cc1c(C)nn(-c2cccc(F)c2)c1N1CCN(C)CC1)S(=O)(=O)c1ccc2ccccc2c1,7
15,C=CCOc1ccc(Cl)c(C(=O)N[C@H]2CCS(=O)(=O)C2)n1,0
16,CCN1CCN(c2nc(O)c3c(n2)NC(=O)C[C@H]3c2cccc(F)c2)CC1,-11
17,COc1c(O)ccc2c(=O)c3c(O)cc(O)c(OC)c3n(C)c12,-3
18,COc1cccc(CNC(=O)CCC(=O)N(c2ccccc2)c2ccccc2)c1,7
19,CCCN1CCC(NCc2ccc(-c3cccc(Cl)c3Cl)o2)CC1,65
20,Cc1nc(C)c(CN2C(=O)C3CCCCC3C2=O)s1 (centres undefined),-2
21,COc1ccccc1[C@H]1CC(O)=Nc2c1ncn2-c1cc(F)cc(F)c1,-4
22,CC(C(=O)Nc1nccs1)N1CCCC(c2ccn[nH]2)C1 (centres undefined),50
23,c1cn(CCCOc2ccc3c(c2)OCO3)nn1,3
24,CCOC(=O)c1c(C(F)(F)F)[nH]n2c(C(F)F)nnc12,-3
25,c1ccc(N2CCN(C3CCN(Cc4ccncc4)CC3)CC2)cc1,-6

row,SMILES,% Inhibition [%]
1,O=C(COc1ccc(Cl)cc1)n1c2ccccc2c2ccccc21,-3
2,C[C@@H](CNc1nc(-c2ccccc2)nc2nc(-c3ccc(Cl)cc3)oc12)N1CCCCC1,60
3,Cn1cc(C(=O)N2N=CC[C@]2(O)C(F)(F)F)cn1,1
4,COc1ccc([C@@H]2c3[nH]c4ccc(OC)cc4c3CCN2C(=O)NCc2ccc(F)cc2)cc1,14
5,CCc1ccc(NC(=O)[C@@H]2CCn3c(C(=O)c4ccccc4)ccc32)cc1,1
6,Cc1ccccc1S(=O)(=O)NCc1nnc(C(=O)Nc2ccc(F)cc2F)s1,-5
7,Cc1n(CC(=O)c2ccccc2)c2ccccc2[n+]1CC(=O)c1ccccc1,68
8,c1ccc(N2CCN(CCN[C@H]3CCc4cc5c(cc43)CCC5)CC2)cc1,8
9,Cc1csc(NC(=O)[C@]2(C)Oc3ccccc3NC2=O)n1,0
10,Cc1nn(C)c(C)c1S(=O)(=O)N1CC[C@]2(CCN(c3cccnc3)C2)C1,1
11,COc1ccc(C(=O)Nc2ccc3c(c2)C(=O)Nc2cccnc2O3)cc1OC,46
12,COc1ccc2c(c1)CCN2S(=O)(=O)c1ccc2c(c1)OCCO2,-4
13,O=C(Nc1[nH]c(=O)ncc1F)c1cc(F)c(F)cc1Br,95
14,N#Cc1c(CN2CCOCC2)cc(=O)n2c1[nH]c1ccccc12,-4
15,CCC1CN2CCCC2CN1C(=O)Nc1nc2ccccc2s1 (centres undefined),-1
16,Cc1ccc(NC(=O)c2cc[nH]n2)c(C)c1,-18
17,COc1ccc(CNC(=O)Nc2ccc3c(c2)N(C(=O)c2ccccc2)CCC3)cc1OC,25
18,CCCC1(c2ccncc2)CC(C)OC1=O (centres undefined),-1
19,Cc1cc(C#N)cc(C)c1Oc1nc(Nc2ccc(C#N)cc2Br)nc(N)c1Br,-9
20,CNC(=NCCCOc1cccc(OC)c1)NC,-6
21,COc1cc(CNCCN2CCOCC2)ccc1OCc1cccc(C)c1,-2
22,CN(C)CCCNCc1ccccc1F,-2
23,Cc1nn(C)c(Oc2cccc(F)c2)c1NC(=O)CC(C)C,8
24,CNC(=O)[C@@H]1C[C@H](NCc2cc(OC)c(OC)c(OC)c2)CN1CC(c1ccccc1)c1ccccc1,63
25,Cc1nnc2ccc(S(=O)(=O)N(Cc3ccccc3F)c3ccccc3)cn12,-16

row,SMILES,% Inhibition [%]
1,CC(C)(C)OC(=O)NCC1CCCCC1C(F)(F)F (centres undefined),0
2,Cc1ccc(N2CCN(S(=O)(=O)c3ccccc3)[C@@H](C)C2=O)cc1F,-5
3,CC(C)c1ccc(-c2nn3c(C4CCN(S(C)(=O)=O)CC4)nnc3s2)cc1,-20
4,CCOc1cc(N2CCOCC2)c(OCC)cc1NC(=O)c1ccc(C)c(NC(=O)c2ccco2)c1,22
5,O=C(c1ccnn1C(F)F)N1N=CC[C@]1(O)C(F)(F)F,-5
6,Brc1ccc2sncc2c1,-3
7,Clc1ccccc1COc1ccc(CNC2CCCCC2)cc1,-2
8,FC(F)Oc1ccc(-c2c[n+](-c3cccc(C(F)(F)F)c3)c3n2CCCCC3)cc1,44
9,CC(=O)N1CCCN(S(=O)(=O)Cc2ccccc2Cl)CCNC(=O)[C@@H]2CCC[C@@H]21,0
10,Clc1cc(CNCCc2ccccc2)ccc1OCc1ccccc1,-6
11,CCC1(CC)CN(C(=O)c2ccn(C)c(=O)c2)c2ccccc21,2
12,CN1CCN(C(=O)CNC(=O)c2cccc(Cl)c2)CC1,-2
13,COc1ccc(C(=O)N[C@@H](C(=O)Nc2ccccc2C)c2ccc(Cl)cc2)cc1,7
14,COc1ccc(Cl)cc1C(=O)N(C1CCOCC1)[C@H]1CCCN(S(C)(=O)=O)C1,-9
15,CC(C)(C)c1ccnc(N[C@H]2CO[C@H]3[C@@H]2OC[C@@H]3NC(=O)NCc2ccccc2)n1,18
16,Cc1ccc(S(=O)(=O)Nc2ccc(Br)cc2C(=O)Nc2ccc(Oc3ccc(Br)c4ccccc34)c(Cl)c2)cc1,6
17,CCCc1ccc(Cl)c(S(=O)(=O)Nc2nnc(C3CC3)o2)c1,2
18,COc1ccc(OC)c([C@H](C)NC(=O)N2CCS(=O)(=O)CC2)c1,-3
19,COC(=O)c1ncn2c1C(=O)N(Cc1ccccc1OC)[C@](C)(C(=O)NC1CCCCC1)C2,0
20,COc1ccc(-c2c(C)nn3c(N4CCC(C(=O)NC5CC5)CC4)cc(C)nc23)cc1OC,37
21,CC[C@H](C)NS(=O)(=O)c1cccc(N)c1,-4
22,C[n+]1ccccc1/C=C/c1c[nH]c2ccccc12,90
23,COc1ccc2c(c1)/C(=C1/SC(C(C)=O)=C(c3ccccc3)S1)C(=S)C(C)(C)N2C(=O)Nc1ccc(Cl)c(Cl)c1,-7
24,Cc1cnccc1NCCNC1CCN(c2ccc(Cl)cc2)CC1,99
25,Oc1cc(-c2ccc(F)cc2)nn1-c1nc2ccccc2[nH]1,-9

row,SMILES,% Inhibition [%]
1,COc1ccc(CCc2n[nH]c(NC(=O)CCc3c[nH]c4ccccc34)n2)cc1OC,14
2,CCOc1ccc2ccccc2c1C(=O)Nc1cc(C)nn1-c1nc2c(c(=O)[nH]1)CCC2,94
3,CCC(C)(C)NCC(=O)Nc1cc(F)ccc1F,-13
4,O=C(O)[C@H]1CC(=O)N(c2ccc3nc(-c4cccc(F)c4)oc3c2)C1,-6
5,O=C(Cn1nnc2ccccc21)N(Cc1ccccc1)C1(C(=O)Nc2ccc3c(c2)OCO3)CCCCC1,23
6,COc1ccc(-n2nc(C(=O)N3CCN(c4ccccc4)CC3)c(=O)cc2OC)cc1,-5
7,Cc1ccc(CN2CCN(CC(=O)NC3CCCCC3C)C2=O)cc1 (centres undefined),-10
8,Cc1ccc(Oc2ccccc2CNC(=O)[C@@H]2CCC(=O)N2)cc1,-6
9,CC(=O)c1cccc(S(=O)(=O)N2CCN(C(=O)c3ccc4c(c3)CCC4)CC2)c1,2
10,Cc1c(Cl)c(C(F)(F)F)nn1[C@@H](C)C(=O)NC1CCN(C(C)C)CC1,-4
11,COc1cccc(-c2cc(C(=O)Nc3ccc(F)c(Cl)c3)c3c(C)nn(C)c3n2)c1,-4
12,Cc1sc2nc(-c3ccccn3)nc(NCC(=O)N3CCC(O)CC3)c2c1-c1ccccc1,23
13,Cc1cc2c(OC[C@@H](O)CN3CCOCC3)cccc2[nH]1,-13
14,CCN(C(=O)CN1C(=O)C(c2ccccc2)=NC12CCC(C)CC2)c1ccccc1 (centres undefined),-9
15,CC1CCN(C[C@@H](O)CNc2nnc(C(F)(F)F)s2)CC1,-10
16,COc1ccc(N(C(=O)c2ccccc2)C2CC(C)N(C(=O)c3ccccc3)c3cc(OC)c(OC)cc32)cc1OC (centres undefined),-1
17,Cc1cccc(NC(=O)NCCn2nnc3cc(S(=O)(=O)N4CCCC4)ccc32)c1C,-1
18,CCc1cc(=O)[nH]c(-n2nc(C3CC3)cc2NC(=O)C2CCCCC2)n1,88
19,COc1ccccc1-n1cnc2cc(C(=O)N3CCCC3)ccc2c1=O,-4
20,Cc1ncoc1C(=O)N1CC(F)(F)C[C@H]1Cn1cc(C(=O)N2CCOCC2)nn1,-1
21,Cc1cc(=O)[nH]c(N2CCCCCC2)n1,-2
22,O=C(COCC(=O)Nc1cccc(Cl)c1Cl)NCCC1=CCCCC1,-3
23,COc1ccc(-c2cc3ncc(C(=O)c4cc(Cl)ccc4O)cn3n2)cc1,72
24,CNC(=O)c1cc(N2CCN(c3ncc(C(F)(F)F)cc3Cl)CC2)ccc1NC(=O)c1ccccc1Cl,7
